In the library only some 7.2% were active in any assay of this set; here they are far more common.
VLA-4 inh – inhibition in a human VLA-4 binding assay; inhibition, % (about 7 µM as worked out from the volumes in the protocol); VLA-4 expressing cells, ligand binding flow cytometry; P13612; hit rate 0.2% among 330,000; in the data active means inhibition above about 50%
SUMO Mot1 rescue – blocks SUMOylation pathway, rescuing yeast Mot1-301 growth. S. cerevisiae Mot1-301 growth rescue, ATP luminescence, 38.5C; percent above DMSO median, 100 means doubled. growth rescue, % at 18.8 µM. hit rate 1% among 320,000;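 active means every valid replicate shows activation above 250% relative to neutral control wells; inactive means the rest, any valid replicate at or below 250%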;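 further: OY570 slx delta 5 strain wells were the positive control but not used for scaling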
Bfl-1 A1 inh – inhibitors of the anti-apoptotic protein A1, read as caspase activation. AID 2462. caspase activation, % (no concentration beside the values). hit rate 0.066% among 330,000. MEF A1-2A-BIM cells, Caspase-Glo 3/7 luminescence, 3 h; percent of clofoctol response, vehicle zero;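 active means over half of replicate activation scores above 10%, or exactly half above 10 with the replicate mean above 10; inconclusive means replicate mean below 10 yet half the replicates above 10; inactive means over half of replicates below 10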
Efflux pump mplx – antifungal efflux pump inhibition, Nile Red retention. hit rate 0.44% among 330,000. S. cerevisiae Candida pump triplex. AID 485275. inhibition, % at 10 µM;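 active means plate passing quality check with inhibition over a set limit, or well fluorescence over plate mean plus 4 SD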;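 further: Nile Red retained in pooled yeast measured as flow cytometry median fluorescence; 0% = buffer negative control and 100% = Enniatin B positive control; higher means more Nile Red kept so more efflux inhibition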
AHR activator – activators of human aryl hydrocarbon receptor; activation, % at 5 µM; AID 2796; hit rate 2.5% among 320,000; AHR-responsive luciferase reporter cells, luminescence; P35869; in the data active means activation above about 47%;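 further: 0% = vehicle wells and 100% = reference agonist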
Target sequence (P35869 whole entry, looked up): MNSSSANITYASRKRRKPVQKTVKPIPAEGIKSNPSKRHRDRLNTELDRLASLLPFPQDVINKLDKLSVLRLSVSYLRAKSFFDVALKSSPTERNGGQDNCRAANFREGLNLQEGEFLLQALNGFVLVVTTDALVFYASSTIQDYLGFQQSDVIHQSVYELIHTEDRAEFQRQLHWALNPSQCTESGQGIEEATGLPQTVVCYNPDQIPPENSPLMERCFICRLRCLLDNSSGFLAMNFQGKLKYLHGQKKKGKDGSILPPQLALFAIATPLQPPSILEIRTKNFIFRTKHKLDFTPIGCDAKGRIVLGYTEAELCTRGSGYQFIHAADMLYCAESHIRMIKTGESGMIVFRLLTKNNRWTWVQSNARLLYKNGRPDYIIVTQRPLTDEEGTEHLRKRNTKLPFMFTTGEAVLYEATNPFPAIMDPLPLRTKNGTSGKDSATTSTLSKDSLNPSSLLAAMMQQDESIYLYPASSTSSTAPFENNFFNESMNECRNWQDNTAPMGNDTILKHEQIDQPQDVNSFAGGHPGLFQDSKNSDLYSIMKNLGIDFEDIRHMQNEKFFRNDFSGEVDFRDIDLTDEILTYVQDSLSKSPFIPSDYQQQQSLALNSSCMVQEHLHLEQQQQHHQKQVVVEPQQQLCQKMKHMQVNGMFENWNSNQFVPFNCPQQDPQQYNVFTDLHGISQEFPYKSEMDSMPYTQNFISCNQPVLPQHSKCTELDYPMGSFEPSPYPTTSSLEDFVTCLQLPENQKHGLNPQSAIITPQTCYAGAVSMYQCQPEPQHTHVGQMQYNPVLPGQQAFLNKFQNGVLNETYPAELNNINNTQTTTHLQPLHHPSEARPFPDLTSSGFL
ALR H2O2 inh – blocks human ALR sulfhydryl oxidase activity; P55789; purified ALR, DTT oxidation, H2O2 HRP-luminol luminescence; inhibition, % (test concentration not listed); hit rate 3.8% among 290,000; AID 485317;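 active means mean replicate inhibition above about 79%, with every replicate also reaching it, limit read from the data; inconclusive means only one of the two criteria met; inactive means mean below limit and not every replicate reaching it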
* = called active by the depositor.

What do the screens show for `COc1ccccc1OCC(=O)Nc1ccccc1C(=O)NCc1ccco1`?
VLA-4 inh: 3; SUMO Mot1 rescue: 2; Bfl-1 A1 inh: 1; Efflux pump mplx: 0; AHR activator: 2; ALR H2O2 inh: -25

Results for Cc1ccnc(NC(c2ccccc2O)c2oc(CO)cc(=O)c2O)c1 (stereo not given) ?
VLA-4 inh: -7; SUMO Mot1 rescue: 6; Bfl-1 A1 inh: 1; Efflux pump mplx: 0; AHR activator: 11; ALR H2O2 inh: 98*

How did Cc1csc(Nc2cccc3ccccc23)n1 do in these assays?
VLA-4 inh: -1; SUMO Mot1 rescue: -7; Bfl-1 A1 inh: -1; Efflux pump mplx: 0; AHR activator: 21; ALR H2O2 inh: 2

What do the screens show for `CCn1cnc2cc(NCc3cccs3)ccc21`?
VLA-4 inh: 5; SUMO Mot1 rescue: -17; Bfl-1 A1 inh: -1; Efflux pump mplx: 0; AHR activator: 8; ALR H2O2 inh: inconclusive

Results for Cc1ccc(C)c(N2CCN(S(=O)(=O)c3c(C)noc3/C=C/N(C)C)CC2)c1 ?
VLA-4 inh: 18; SUMO Mot1 rescue: 14; Bfl-1 A1 inh: 0; Efflux pump mplx: 0.8*; AHR activator: -8

Results for COc1ccc(-c2nc(N)n[nH]2)cc1OC ?
VLA-4 inh: 20; SUMO Mot1 rescue: 11; Bfl-1 A1 inh: 0; Efflux pump mplx: 0; AHR activator: 14; ALR H2O2 inh: 3

What do the screens show for `Cc1ccc(CS(=O)Cc2ccc(C(=O)NCc3ccccc3Cl)o2)cc1` (stereo not given)?
VLA-4 inh: 5; SUMO Mot1 rescue: 6; Bfl-1 A1 inh: 0; Efflux pump mplx: 0; AHR activator: 1; ALR H2O2 inh: -2

What do the screens show for `O=C(OCc1cc([N+](=O)[O-])cc2c1OCOC2)c1ccc2ccccc2n1`?
VLA-4 inh: -6; SUMO Mot1 rescue: 292*; Bfl-1 A1 inh: 0; Efflux pump mplx: 0; AHR activator: 8; ALR H2O2 inh: 1

Results for COc1cc(OC)c(NC(=O)CCc2ccccc2)cc1Cl ?
VLA-4 inh: -5; SUMO Mot1 rescue: 32; Bfl-1 A1 inh: 0; Efflux pump mplx: 0; AHR activator: 50*; ALR H2O2 inh: -34

How did O=C1CCC(C(=O)OCC(=O)N2N=C3/C(=C/c4ccccc4)CCCC3C2c2ccccc2)N1 (stereo not given) do in these assays?
VLA-4 inh: 2; SUMO Mot1 rescue: 4; Bfl-1 A1 inh: 0; Efflux pump mplx: 0; AHR activator: 73*

Results for OCCN(Cc1nc(-c2ccc3c(c2)OCO3)no1)Cc1cccs1 ?
VLA-4 inh: 16; SUMO Mot1 rescue: 1; Bfl-1 A1 inh: 0; Efflux pump mplx: 0; AHR activator: 15; ALR H2O2 inh: -5

Results for Cc1noc(C)c1CSCC(=O)N(CC(C)C)c1c(N)n(Cc2ccccc2)c(=O)[nH]c1=O ?
VLA-4 inh: -6; SUMO Mot1 rescue: -5; Bfl-1 A1 inh: 0; Efflux pump mplx: 0; AHR activator: -1; ALR H2O2 inh: -16

Results for c1ccc2c(CSCCc3ccncc3)cccc2c1 ?
VLA-4 inh: 10; SUMO Mot1 rescue: 23; Bfl-1 A1 inh: 0; Efflux pump mplx: 0; AHR activator: 28; ALR H2O2 inh: 100*

Results for CC(OC(=O)CC1CCCC1)C(=O)Nc1ccc(Cl)cn1 (stereo not given) ?
VLA-4 inh: 5; SUMO Mot1 rescue: 22; Bfl-1 A1 inh: inconclusive; Efflux pump mplx: 0; AHR activator: -2; ALR H2O2 inh: -2

How did Cc1sc2nc3c4ccccc4c(NCc4ccco4)nn3c(=O)c2c1C do in these assays?
VLA-4 inh: -6; SUMO Mot1 rescue: 165; Bfl-1 A1 inh: -7; Efflux pump mplx: 0; AHR activator: -5; ALR H2O2 inh: 98*

How did CN(c1ccccc1)S(=O)(=O)c1cccc(C(=O)NC2CCCCC2)c1 do in these assays?
VLA-4 inh: -8; SUMO Mot1 rescue: -24; Bfl-1 A1 inh: -1; Efflux pump mplx: 0; AHR activator: -1; ALR H2O2 inh: -3

Results for CC(=O)N1CCN=C1SCc1ccc(Br)cc1 ?
VLA-4 inh: -4; SUMO Mot1 rescue: 2; Bfl-1 A1 inh: 0; Efflux pump mplx: 0; AHR activator: 2; ALR H2O2 inh: 96*

What do the screens show for `O=C(CSc1nnc(CNC(=O)c2c(F)cccc2F)o1)Nc1ccc2c(c1)OCO2`?
VLA-4 inh: 4; SUMO Mot1 rescue: -5; Bfl-1 A1 inh: 1; Efflux pump mplx: 2; AHR activator: 28; ALR H2O2 inh: 98*

Results for O=[N+]([O-])c1ccc2c(c1)CNc1ccccc1O2 ?
VLA-4 inh: -5; SUMO Mot1 rescue: 24; Bfl-1 A1 inh: 0; Efflux pump mplx: 0; AHR activator: 28; ALR H2O2 inh: 99*

Results for N#C/C(=C\c1cn(Cc2ccccc2)c2ccccc12)C(=O)NCc1ccco1 ?
VLA-4 inh: 23; SUMO Mot1 rescue: 6; Bfl-1 A1 inh: 0; Efflux pump mplx: 0; AHR activator: 6; ALR H2O2 inh: -6

Results for N#Cc1nc(-c2ccc(F)cc2)oc1NCCN1CCOCC1 ?
VLA-4 inh: -10; SUMO Mot1 rescue: -10; Bfl-1 A1 inh: 0; Efflux pump mplx: 0; AHR activator: 7; ALR H2O2 inh: 65

How did O=C(CCc1ccccc1)N1CCCC(Nc2ccc(F)cc2)C1 (stereo not given) do in these assays?
VLA-4 inh: -10; SUMO Mot1 rescue: -2; Bfl-1 A1 inh: 0; Efflux pump mplx: 0; AHR activator: 2; ALR H2O2 inh: 98*

Results for c1ccc(-c2cn3nc(-c4ccccc4)sc3n2)cc1 ?
VLA-4 inh: 2; SUMO Mot1 rescue: -17; Bfl-1 A1 inh: -7; Efflux pump mplx: 0; AHR activator: 12; ALR H2O2 inh: 19

How did O=C(CSc1ncnc2c1oc1ccccc12)NC1CCCCC1 do in these assays?
VLA-4 inh: -16; SUMO Mot1 rescue: 10; Bfl-1 A1 inh: 0; Efflux pump mplx: 0; AHR activator: 3; ALR H2O2 inh: -10

What do the screens show for `O=C(COc1ccccc1)NCCSCc1ccco1`?
VLA-4 inh: 12; SUMO Mot1 rescue: 165; Bfl-1 A1 inh: 0; Efflux pump mplx: 0; AHR activator: 2; ALR H2O2 inh: 82*

Results for CN(C)C(=O)CSc1nc(-c2cccs2)c(-c2cccs2)[nH]1 ?
VLA-4 inh: 6; SUMO Mot1 rescue: 87; Bfl-1 A1 inh: 0; Efflux pump mplx: 0; AHR activator: 32; ALR H2O2 inh: 99*

Results for COc1ccc(NC(=O)CSc2ncn[nH]2)c([N+](=O)[O-])c1 ?
VLA-4 inh: 6; SUMO Mot1 rescue: 13; Bfl-1 A1 inh: 0; Efflux pump mplx: 0; AHR activator: -1; ALR H2O2 inh: -9

Results for O=C(CSc1ncccn1)Nc1ccccc1 ?
VLA-4 inh: 2; SUMO Mot1 rescue: -5; Bfl-1 A1 inh: -1; Efflux pump mplx: 0; AHR activator: 9; ALR H2O2 inh: -10

Compound activity from PubChem BioAssay.
